Source: PubChem BioAssay AID598 (SRMLSC, 2007)
Screen size: about 85,000 compounds; about 5,100 (6%) were called active. For the sample, actives were picked, then their nearest neighbours and some compounds at random. Values without a mark were called inactive.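 Rule for the calls: active = viability at or below 40%; inactive = viability above 40%.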

experiment: H69AR cell viability reduction – human, 86K library, primary screen (AID 598); conditions: H69AR lung tumor viability, ATP luminescence, 72 h; at 10 µM; stronger effect = lower value;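 note: multidrug resistant small cell line overexpressing MRP-1 efflux transporter; 100% = mean luminescence of untreated control wells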

| Compound | viability |
| --- | --- |
| Cc1ccc(OCC(=O)Nc2ccc(-c3nnc(-c4ccco4)o3)cc2)cc1 | 90.5% |
| CCN1CCc2c(C#N)c(NCc3ccccc3)nc(NCCO)c2C1 | 62.2% |
| O=C(Nn1cc(C(=O)N2CCN(c3ccccc3F)CC2)c2ccccc2c1=O)c1cnccn1 | 34.7% (active) |
| COc1ccc(C(C)=O)cc1CN1C(=O)NC2(CCCCC2C)C1=O (stereo not drawn) | 93.7% |
| CCCCNC(=O)CSc1nccn1Cc1ccccc1 | 99.2% |
| O=C(Nc1c(-c2ccccc2)nc2c(Br)cc(Br)cn12)c1ccco1 | 29.5% (active) |
| Cc1cc(NC(=O)CS(=O)(=O)c2cn(C)c3ccccc23)no1 | 78.6% |
| CCCc1nc2ccccc2c(=O)n1NC(=O)c1c(O)c2ccccc2[nH]c1=O | 86.6% |
| O=C(CSc1c2c(nc3ccc(Cl)cc13)CCCC2)NCc1ccco1 | 7.34% (active) |
| N#Cc1ccc(CSc2nnc(-c3ccccn3)n2-c2ccc(Cl)cc2)cc1 | 62% |
| Cc1cc(=O)oc2ccc(OCC(=O)O)cc12 | 97.4% |
| COc1ccccc1N1CCN(C(=O)c2cn(-c3ccccc3)nc2-c2cccnc2)CC1 | 21.9% (active) |
| O=c1c2ccccc2nc(CSc2nnnn2-c2ccccc2)n1-c1ccccc1 | 15.1% (active) |
| Nc1nonc1-c1nc2ccccc2n1Cc1ccc(F)cc1 | 18.4% (active) |
| O=C(NCc1ccco1)c1cc(-c2cccnc2)nc2ccc(Cl)cc12 | 68.3% |
| CC1CC(C)CN(CC(=O)N2c3ccccc3CCc3ccccc32)C1 (stereo not drawn) | 82.7% |
| CCNCCC(=O)N1c2ccccc2Sc2ccc(NC(=O)OCC)cc21 | 78.6% |
| O=C(c1cccc(C(=O)N2CCN(c3ccc(F)cc3)CC2)c1)N1CCN(c2ccc(F)cc2)CC1 | 70.1% |
| Cc1ccc(-c2csc(SCC(=O)Nc3cc(C)on3)n2)cc1 | 87.9% |
| Cc1ccc(S(=O)(=O)Oc2ccc(/C=N/NC(=O)c3c(Cl)cnn3C)cc2)cc1 | 79.2% |
| CO/N=C(/CS(=O)(=O)c1ccc(Br)cc1)c1ccc(OC)cc1 | 31.4% (active) |
| CCOC(=O)c1cc2cc(-c3c(C(=O)OCC)oc4cc(O)cc(O)c4c3=O)ccc2o1 | 16.6% (active) |
| CCNc1nc(NC(C)C)nc(OCCOC(=O)c2ccccc2)n1 | 83.5% |
| O=C(NCCCn1ccnc1)Nc1ccc(Cl)cc1Cl | 93.2% |
| Cc1ccc(C(C(=O)NC2CCCC2)N(Cc2ccco2)C(=O)CCC(=O)Nc2ccccn2)cc1 (stereo not drawn) | 69.7% |
| Clc1ccc(COn2c(-c3ccc(Cl)cc3Cl)nc3ncccc32)cc1 | 56.5% |
| COc1cccc(OCCOc2cccc(/C=N/n3cnnc3)c2)c1 | 84.3% |
| CC(C)C(=O)Nc1c(C(=O)c2ccc(F)cc2)oc2ccccc12 | 83.5% |
